ELG1 genotox = genotoxicity induction in ELG1-luciferase HEK293T cells; HEK293T ELG1-luciferase reporter, luminescence, 16 h; Potency, µM (highest dose often 46 µM), for the others: at the highest dose activity change, positive = activation, actives largely listed as activators; 330,000 tested, 1.3% active; note: % of control where 0% means no effect; nearly all actives have a fitted effect of over 60% in size
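16 hr compound incubation (37 °C, 5% CO2) of HEK293T cells carrying luciferase-tagged ELG1; luciferase then measured by ONE-Glo luminescence after 30 min at RT.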
FLuc modulator = firefly luciferase modulation, counter-screen for miR-21 project | 360,000 tested, 6.9% active | Potency, µM (top dose mostly 57.5 µM), for inactives: at the highest dose activity change, negative = inhibition, hits mostly inhibitors | AID 588342 | purified FLuc, Km substrates, luminescence inhibition | P08659;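 note: plate controls were vehicle for no effect and reference inhibitor for full effect; nearly all actives have a fitted effect of over 55% in size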
Target sequence (P08659 whole entry, looked up): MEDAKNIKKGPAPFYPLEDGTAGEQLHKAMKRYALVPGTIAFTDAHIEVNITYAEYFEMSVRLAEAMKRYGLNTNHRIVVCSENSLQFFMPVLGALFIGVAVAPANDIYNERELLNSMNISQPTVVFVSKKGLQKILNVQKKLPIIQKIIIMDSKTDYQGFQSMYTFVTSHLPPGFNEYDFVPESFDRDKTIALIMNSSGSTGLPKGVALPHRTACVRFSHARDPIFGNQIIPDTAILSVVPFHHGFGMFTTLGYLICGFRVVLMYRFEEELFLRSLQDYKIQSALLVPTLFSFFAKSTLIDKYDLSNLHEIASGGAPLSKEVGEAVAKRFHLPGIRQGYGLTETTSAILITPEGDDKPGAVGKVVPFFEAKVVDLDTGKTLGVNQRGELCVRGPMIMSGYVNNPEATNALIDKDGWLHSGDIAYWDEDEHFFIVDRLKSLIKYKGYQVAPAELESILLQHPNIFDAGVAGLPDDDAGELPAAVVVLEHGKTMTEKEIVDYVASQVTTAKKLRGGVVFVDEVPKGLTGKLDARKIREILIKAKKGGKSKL
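Purified P. pyralis luciferase, 10 nM final, with Km-level 10 uM D-luciferin and 10 uM ATP in 50 mM Tris acetate pH 7.5, 10 mM Mg acetate, 0.01% Tween-20, 0.05% BSA; 6-point qHTS titration about 60 µM downward; luminescence read.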
SMN2 splice enh = SMN2 splice variant enhancement | HEK293 SMN2-luciferase splicing reporter, luminescence, 30-36 h | Potency, µM (highest dose often 46.1 µM), inactives show at the top dose activity change, positive = activation, usual class: activators | 210,000 tested, 2.8% active | AID 1458; note: % of control where 0% means no effect; nearly all actives have a fitted effect of over 55% in size
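HEK293 cells carry an SMN2 […]–luciferase reporter in which exon 7 inclusion puts luciferase in frame. Cells were plated 10-12 h before compound addition, then incubated 30-36 h at 37C. ONE-Glo luminescence was read; sodium butyrate at 4.5 mM final served as control.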
Rab9 promoter act = activates the Rab9 promoter. Huh7 Rab9 promoter-luciferase reporter, luminescence, 24 h. Potency, µM (series often up to 9.22 µM), for inactives: top-dose activation, negative = inhibition, usual class: activators. 320,000 tested, 2.8% active. AID 485297; note: % of control where 0% means no effect; nearly all actives have a fitted effect of over 60% in size
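Rab9 promoter-driven luciferase in stably transfected Huh7 cells; 1500 cells/well rested 2 h, exposed to compound in DMSO for 24 h at 37 °C, 5% CO2. Luminescence read 10 min after adding luciferase reagent at ambient temperature.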
NPC1 promoter act = NPC1 promoter activation. 320,000 tested, 2.4% active. Huh7 NPC1 promoter luciferase reporter, 24 h. Potency, µM (doses to about 9.22 µM), without a hit: top-dose activation, most hits filed as activators; note: % of control where 0% means no effect; nearly all actives have a fitted effect of over 60% in size
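Luciferase expression driven by the NPC1 promoter was measured in stably transfected Huh7 cells after a 24 h compound incubation, using a luciferase reagent and a luminescence read.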
ELG1 repair inh = inhibitors of ELG1-dependent DNA repair in HEK293T cells; HEK293T ELG1-luciferase reporter, luminescence, 16 h; DNA damage induced by 5-fluorouridine; 330,000 tested, 2.3% active; Potency, µM (highest dose often 46.1 µM), for the others: at the highest dose activity change, negative = inhibition, most hits filed as inhibitors; note: % is set by controls: 0 for no effect and ±100 for the full control effect; nearly all actives have a fitted effect of over 55% in size
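HEK293T cells expressing luciferase-tagged ELG1 (2,000/well) received 5-Fluorouridine plus compound or DMSO for 16 hr at 37 °C. Luciferase was read by ONE-Glo luminescence after 30 min at room temperature.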
ELG1 FLuc counter = luciferase inhibition in cell-free luciferin readout for ELG1 hits; shares compounds with ELG1 repair inh; cell-free firefly luciferase luminescence counter-screen, ViewLux; Potency, µM (titrated, usually from 46.1 µM), without a hit: at the highest dose activity change, negative = inhibition, hits mostly inhibitors; 350 tested, 3% active; note: % is set by controls: 0 for no effect and ±100 for the full control effect
ELG1-Luc inh = confirmation of human ELG1-dependent DNA repair inhibitors; shares compounds with ELG1 repair inh; HEK293T ELG1-luciferase levels, luminescence; cells co-treated with 5-fluorouridine; Potency, µM (doses to about 46.1 µM), for inactives: at the top dose activity change, negative = inhibition, hits mostly inhibitors; 670 tested, 68% active; AID 624248; note: % is set by controls: 0 for no effect and ±100 for the full control effect; nearly all actives have a fitted effect of over 55% in size
ELG1-Luc MMS = MMS-stimulated human ELG1 repair inhibition, confirmed; shares compounds with ELG1 repair inh; HEK293T luciferase-tagged ELG1 level, MMS stimulated; Potency, µM (doses to about 46.1 µM), for inactives: at the highest dose activity change, negative = inhibition, hits mostly inhibitors; 670 tested, 53% active; note: % is set by controls: 0 for no effect and ±100 for the full control effect; nearly all actives have a fitted effect of over 60% in size
ELG1 5-FU = confirmation of ELG1 repair inhibitors: viability with 5FU. cell viability with 5-FU, ELG1-dependent repair. 670 tested, under 10 active. shares compounds with ELG1 repair inh. Potency, µM (doses to about 46.1 µM), for the others: at the highest dose activity change, negative = viability loss, usual class: cytotoxic;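 note: ELG1-luc HEK293T cells cotreated with 5-fluorouridine at 10 µM final; viability measured 16 h after compound addition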
ELG1 MMS cell = confirmation of ELG1 repair inhibitors: viability with MMS; shares compounds with ELG1 repair inh; Cell viability with MMS, ELG1-dependent DNA repair; Potency, µM (titrated, usually from 46.1 µM), for the others: top-dose activity change, negative = viability loss, actives largely listed as cytotoxic; 670 tested, 33% active;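 note: ELG1-luc HEK293T cells co-treated with 10 µM MMS; viability read 16 h after compound addition; % is set by controls: 0 for no effect and ±100 for the full control effect; nearly all actives have a fitted effect of over 60% in size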
Cell viab unstim = counter-screen for ELG1 repair inhibitors: unstimulated cell viability. shares compounds with ELG1 repair inh. cell viability counter-screen, unstimulated, luminescence. Potency, µM (top dose mostly 45.9 µM), for inactives: top-dose activity change, negative = loss of viability, usual class: cytotoxic. 900 tested, 8% active. AID 624252;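 note: compound exposure lasted 16 hours before reading; % is set by controls: 0 for no effect and ±100 for the full control effect; nearly all actives have a fitted effect of over 55% in size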
FLuc enzyme = counter-screen for ELG1 repair inhibitors: firefly luciferase inhibition. Potency, µM (doses to about 57.5 µM), without a hit: at the top dose activity, negative = inhibition, actives largely listed as inhibitors. purified firefly luciferase, luminescence counter-screen. 350 tested, 10% active. shares compounds with ELG1 repair inh; note: % is set by controls: 0 for no effect and ±100 for the full control effect
Active calls of the source: *; [ ] = another dose, or the depositor's remark. Most compounds without a hit are left out; they make up all but 9.2% or so of the library. Calls come from the whole dose curve; as a rule, active = well fitted curve in the direction sought with a large enough effect; inconclusive = small, poorly fitted or top-dose-only effect, or another doubt; inactive = no such curve, though single readings can be large; an effect the other way counts as inactive or inconclusive. Potency is the fitted concentration of half-maximal effect.

`C=C(C)[C@@]12OC3(c4ccccc4)O[C@@H]1[C@@H]1[C@@H]4O[C@]4(CO)[C@@H](O)[C@]4(O)C(=O)C(C)=C[C@H]4[C@@]1(O3)[C@H](C)[C@H]2OC(=O)/C=C/C=C/c1ccccc1` gave ELG1 FLuc counter 72.5%, Cell viab unstim inconclusive and FLuc enzyme -0.5%.
`Fc1ccc(C(OCCN2CCN(C/C=C/c3ccccc3)CC2)c2ccc(F)cc2)cc1` gave SMN2 splice enh -103.5%.
`COC1C(O)C(C)O[C@H](OC2CC[C@@]3(C=O)C4CC[C@]5(C)C(C6=CC(=O)OC6)CC[C@@]5(O)C4CC[C@@H]3C2)C1O` (stereo partly specified) gave SMN2 splice enh -71.4%, ELG1 FLuc counter inconclusive, ELG1-Luc inh 0.177µM*, ELG1-Luc MMS 0.0706µM*, ELG1 5-FU 0.25µM*, ELG1 MMS cell 0.158µM*, Cell viab unstim 0.0445µM* and FLuc enzyme inconclusive.
Screening C[N+](C)(C)CC#CCOC(=O)Nc1cccc(Cl)c1 returned SMN2 splice enh 22.9%, Rab9 promoter act -6.3%[46.1 µM] and NPC1 promoter act 11.1%[46.1 µM].
CC1OC(O[C@@H]2C(O)CC(O[C@@H]3C(O)C[C@@H](OC4CC[C@]5(C)[C@H](CC[C@H]6[C@@H]5CC[C@]5(C)C(C7=CC(=O)OC7)C(O)C[C@@]65O)C4)OC3C)OC2C)CC(O)C1O (stereo partly specified) was read as SMN2 splice enh -60.7%, ELG1-Luc inh 0.56µM*, ELG1-Luc MMS 0.315µM*, ELG1 5-FU inconclusive, ELG1 MMS cell 0.499µM* and Cell viab unstim 0.199µM*.
For CC1C(OC(=O)CCC(=O)NC(C)(C)CO)O[C@H]2OC3(C)CC[C@H]4[C@H](C)CCC1C24OO3 (stereo partly specified) the results were ELG1 genotox -10.1%, FLuc modulator 0.5%, Rab9 promoter act -16.2%, NPC1 promoter act -17.5%, ELG1 repair inh 1.16µM*, ELG1-Luc inh inconclusive, ELG1-Luc MMS inconclusive, ELG1 5-FU -4.6%, ELG1 MMS cell inconclusive and Cell viab unstim inconclusive.
Screening Nc1c(C(=O)NCCN2CCOCC2)c2nc3ccccc3nc2n1Cc1ccccc1 returned ELG1 genotox -3.9%, FLuc modulator -0.2%, Rab9 promoter act -12.6%, NPC1 promoter act -6.3% and ELG1 repair inh inconclusive.
`CC[C@@H]1/C=C/C=C/C[C@H](C)[C@@H](O)[C@](C)(O)C(=O)[C@H](C)[C@@H](O)[C@H](C)C(=O)[C@H](C)[C@@H](O)[C@H](C)/C=C/C(=O)O[C@H]2[C@@H](C)[C@@H](CC1)O[C@@]1(CC[C@@H](C)[C@@H](C[C@H](C)O)O1)[C@@H]2C` gave SMN2 splice enh -39.8%, ELG1 FLuc counter inconclusive, ELG1-Luc inh 7.06µM*, ELG1-Luc MMS 0.0112µM*, ELG1 5-FU inconclusive, ELG1 MMS cell 0.0112µM*, Cell viab unstim 0.0281µM* and FLuc enzyme -1.8%.
Screening CN[C@H](Cc1ccccc1)c1cccc(OC)c1O returned SMN2 splice enh -20.2%[9.22 µM].
